High-throughput results (PubChem)
Only a selection was taken, and hits are over-represented in it overall.
FAK blocker = FAK kinase inhibitors, primary screen, biochemical | inhibition, %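 (tested at 7 µM)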 | Focal adhesion kinase 1 (Homo sapiens), Q05397 | biochemical FAK kinase activity assay | hit rate 0.84% among 97,000; in the data active = inhibition above about 19%
Pyk2 oligo antag = antagonists of Pyk2 self-association, primary screen, Q293 cells, FERM NanoBiT luminescence, HTS; stronger effect = lower value; Protein-tyrosine kinase 2-beta (Homo sapiens), Q14289; z-score (the deposit names both 25 µM and 10 µM); AID 1347419, 2020; hit rate 0.83% among 99,000;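 active = Z-score of -3 or lower, scaled per plate to the spread of control and sample wells; inactive = z-score above -3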;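 also: negative z-score means lost luminescence so less FERM oligomerization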
CD11b adhes enh = enhancers of CD11b/CD18 adhesion to fibrinogen, primary screen, K562 cells, luminescence; ATPlite luminescence; activation, % at 10 µM; hit rate 0.07% among 93,000; AID 1499, 2009;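 active = 10 µM primary screen giving 50% or more activity, confirmed by 40% or more on retest at that dose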
Target sequence (P05107 whole entry, looked up, other chains not shown): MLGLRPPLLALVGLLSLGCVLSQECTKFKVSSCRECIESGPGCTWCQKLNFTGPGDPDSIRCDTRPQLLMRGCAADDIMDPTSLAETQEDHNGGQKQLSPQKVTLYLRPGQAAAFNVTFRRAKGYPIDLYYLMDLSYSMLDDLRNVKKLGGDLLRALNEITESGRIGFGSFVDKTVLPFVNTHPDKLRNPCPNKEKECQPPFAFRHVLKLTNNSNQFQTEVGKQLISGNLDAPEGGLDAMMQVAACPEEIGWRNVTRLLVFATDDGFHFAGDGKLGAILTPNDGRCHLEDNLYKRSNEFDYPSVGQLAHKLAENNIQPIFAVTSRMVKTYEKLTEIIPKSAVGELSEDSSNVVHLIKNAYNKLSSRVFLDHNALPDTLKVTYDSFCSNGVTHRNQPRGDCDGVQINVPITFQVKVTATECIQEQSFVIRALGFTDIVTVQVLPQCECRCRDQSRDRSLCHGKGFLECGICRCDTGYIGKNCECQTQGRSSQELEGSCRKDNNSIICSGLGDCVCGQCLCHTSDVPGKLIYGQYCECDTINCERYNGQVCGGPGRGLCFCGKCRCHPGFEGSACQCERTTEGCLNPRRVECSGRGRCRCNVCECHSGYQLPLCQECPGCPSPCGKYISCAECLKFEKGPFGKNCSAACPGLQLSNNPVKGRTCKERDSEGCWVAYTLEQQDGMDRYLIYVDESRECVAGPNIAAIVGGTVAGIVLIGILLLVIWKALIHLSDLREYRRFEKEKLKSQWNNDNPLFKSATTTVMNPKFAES
Mac1 fbg inh = inhibitors of CD11b/CD18 adhesion to fibrinogen, primary screen, K562 cells, luminescence | hit rate 0.54% among 93,000 | ATPlite luminescence; Mn2+ added to activate the integrin | inhibition, % at 10 µM | AID 1497, 2009 | Integrin beta-2 (Homo sapiens) + Integrin alpha-M (Homo sapiens), P05107+P11215;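 active = primary inhibition of 50% or more at 10 µM, then 40% or more on retest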
hDAT+cocaine = changed hDAT dopamine uptake under cocaine IC80, either direction, primary screen, cocaine antagonist project, cell-based, LLC-PK1 hDAT, [14C]-dopamine uptake, MLSMR | LLC-PK1 hDAT cells, [14C]-dopamine uptake with cocaine IC80; actives deviate in either direction | B-score at 10 µM | hit rate 1.3% among 110,000 | AID 449768, 2010;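 active = Z score or B-score, a plate-position-corrected score, falls beyond the plate's 99.7% confidence bounds, in either direction; inactive = both scores lie inside the 99.7% bounds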
D1 mod = D1 CRE-luciferase signal change, two-sided – cell-based, HEK293 D1, dopamine EC30, D1 allosteric modulator project, primary screen | B-score at 10 µM | AID 641, 2007 | dopamine EC30 potentiation; actives deviate in either direction | hit rate 5.9% among 58,000;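 active = luminescence count or its row- and column-corrected plate score outside the 99.7% band of the plate's sample wells, on either side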
Hits are given with their value; i = inactive; nt = no result shown.

SMILES | FAK blocker | Pyk2 oligo antag | CD11b adhes enh | Mac1 fbg inh | hDAT+cocaine | D1 mod
COc1ccc(CN2CCCC2C(=O)Nc2ccc(OC)c(OC)c2)cc1OC (configuration not stated) | i | i | i | i | i | i
CCOC(=O)C1CCN(C(=O)C2CCN(c3nc4ccc(OC)cc4s3)CC2)CC1 | i | i | nt | nt | -8.15 | nt
CC1(C)Oc2ccc(NC(=O)C3COc4ccccc4O3)cc2O1 (configuration not stated) | i | i | i | i | i | -4.3
O=C(CCS(=O)(=O)c1ccc(Br)s1)N1CCc2ccccc21 | i | i | i | i | i | i
CCOC(=O)c1c(C)n(CC(O)c2ccccc2)c2ccc(O)cc12 (configuration not stated) | i | -3 | i | i | i | i
CCCCN(CC)Cc1ccc(CNC(=O)Nc2ccc(F)cc2)o1 | i | i | i | i | -5.48 | nt
COc1cccc(C2Nc3cc(Cl)c(S(N)(=O)=O)cc3S(=O)(=O)N2)c1 (configuration not stated) | i | i | i | i | i | nt
COCCn1c(SCC(=O)Nc2sccc2C(N)=O)nc2cc(Cl)ccc2c1=O | i | -3 | i | i | i | nt
CCOC(=O)C(C)n1cnc2sc3c(c2c1=O)CCC3 (configuration not stated) | i | i | i | i | i | i
CC1CCCCC1NC(=O)CN1CCC(O)(c2ccc(F)cc2)CC1 (configuration not stated) | i | i | i | i | i | i
c1cn(CC2(Cn3ccnc3)COC2)cn1 | i | i | i | i | i | i
CCOC(=O)/C=C(\C)Nc1cc(C)nn1-c1ccccc1 | nt | i | i | i | i | -4.79
O=C(Nc1ccc(N2CCOCC2)c(Cl)c1)c1ccc(Br)o1 | i | i | i | i | i | -4.99
CCCN1CCCc2cc(CN(CCCN3CCOCC3)C(=O)Nc3ccc(OCC)cc3)ccc21 | i | i | i | 65.3 | 2.73 | nt
CC1(C)Oc2ccc3ccc(=O)oc3c2-c2cn[nH]c21 | 24.2 | i | i | i | i | i
N#CC1=C(N)SC(N)=C(C#N)C1c1cccc(Oc2ccccc2)c1 | i | i | i | i | i | i
Fc1ccc(-n2nnc(-c3ccnc4ccccc34)n2)cc1 | nt | nt | nt | nt | i | nt
CN1CCN(c2ccc(NC(=O)COc3ccccc3Cl)cc2)CC1 | i | i | i | i | i | -4.1
CCCC(=O)Nc1cnc(NC(=O)c2cccc(F)c2)cc1C | i | i | i | i | i | -3.1
O=C(Nc1c(F)cccc1F)c1cnc(N2CCN(c3ccccn3)CC2)c2ccccc12 | i | -3.6 | i | i | i | nt
O=C1C(C=Nc2ccccc2O)=C(O)c2ccccc21 | i | i | i | i | i | -5.6
COc1ccc(Cl)cc1C(=O)NNC(=S)NC(=O)c1cc(-c2ccccc2)nc2ccccc12 | i | i | 62 | i | nt | nt
O=S(=O)(Nc1nc2ccccc2nc1NCc1ccco1)c1ccc(Cl)cc1 | i | i | nt | nt | i | -3.51
OCC[C@H]1C[C@H](O)[C@@H](O)[C@@]2(CCCCO2)O1 | nt | nt | nt | nt | i | nt
CCOC(=O)c1sc2nc(N3CCOCC3)c3c(c2c1N)CCCC3 | i | i | i | i | i | i
SMILES | FAK blocker | Pyk2 oligo antag | CD11b adhes enh | Mac1 fbg inh | hDAT+cocaine | D1 mod
CCOC(=O)/C(=C/c1ccccc1)NC(=O)c1ccco1 | nt | nt | i | i | nt | nt
O=C(NCCCn1ccnc1)Nc1cccc(Cl)c1 | i | i | i | i | i | i
O=C(NC(Cc1c[nH]c2ccccc12)C(=O)O)c1ccco1 (configuration not stated) | i | i | i | i | -9.5 | nt
CSCCC(NS(=O)(=O)c1ccc(Cl)cc1)C(=O)OCC(=O)NC1CC1 (configuration not stated) | i | i | nt | nt | i | nt
N#Cc1ccccc1Cn1c(=O)n(-c2ccc(CC(=O)NCc3ccco3)cc2)c(=O)c2sccc21 | nt | nt | i | i | i | i
Clc1ccc(OCc2nc(-c3ccccn3)no2)c(Br)c1 | i | nt | i | i | i | -6.91
CC(C)Nc1ncnc2c1cnn2-c1ccc(Cl)cc1 | nt | nt | i | i | i | -6.07
C=CCc1c(C)c(C#N)c2nc3ccccc3n2c1N1CCN(C)CC1 | nt | nt | nt | nt | nt | 16
CCCN1CCN(C(=O)c2cn(CC(C)C)c(=O)c3cc(OC)c(OC)cc23)CC1 | i | i | i | i | nt | i
Brc1ccc(-c2nc(-c3ccccn3)no2)o1 | i | i | i | i | i | nt
Cc1c(O)c(=O)ccn1C | nt | nt | nt | nt | i | nt
O=C1CC(c2ccccc2)C(C(=O)Nc2ccccc2F)N1 (configuration not stated) | nt | nt | nt | nt | nt | i
COc1ccccc1-c1nnc(SCC(=O)N2CCOCC2)o1 | nt | nt | nt | nt | i | i
CCOC(=O)c1c(NC(=O)CSc2n[nH]c(-c3ccco3)n2)sc(C)c1C | i | i | i | i | i | 6.88
CCN1CCN(c2cc(C)c3cc(NC(=O)c4cnccn4)ccc3n2)CC1 | nt | nt | i | i | i | i
Fc1ccc(-n2nnnc2-c2cnc(-c3cccs3)nc2C(F)(F)F)cc1 | i | -3.66 | i | i | i | nt
C/C(Cl)=C/Cn1c(NCCN(C)C)nc2c1c(=O)n(C)c(=O)n2C | i | i | i | i | i | i
Cc1ccc(-n2c(=O)[nH]c3c(C(N)=O)nc(-c4ccc(C)o4)nc32)cc1 | i | i | i | i | nt | i
CC1(C)CC(=O)c2cnc(NC(=O)Cc3ccc(Cl)cc3)nc2C1 | i | i | i | i | i | i
CCOC(=O)N1C2=NC(C(=O)OC)=C(C(=O)OC)[C@@H]3N(C)c4ccc(OC)cc4[C@]23C[C@H]1C(=O)OC | nt | nt | nt | nt | 1.61 | nt
CC(C)C[C@H](NC(=O)c1nc[nH]c1C(=O)N(C)Cc1ccccc1)C(=O)OC(C)(C)C | nt | nt | nt | nt | i | nt
CCCCCOc1ccc(Br)cc1CSC(=N)N | nt | nt | i | 104.6 | nt | nt
Cc1cc(N2CCN(S(=O)(=O)c3ccc(Cl)cc3)CC2)c2ccccc2n1 | i | i | i | 85 | i | i
Cc1ccccc1NC(=S)Nc1ccc(Br)cc1 | nt | nt | i | i | nt | nt
